Bioassay records from PubChem BioAssay.
Only some compounds are listed: those with a hit (about 12% of all), similar ones and a draw of the others.
Sfp inh – qHTS Assay for Inhibitors of Bacillus subtilis Sfp phosphopantetheinyl transferase (PPTase); Potency, µM, for the others: largest response in the series, negative = inhibition, most hits filed as inhibitors; 310,000 compounds, 3.5% hits; Biochemical Sfp PPTase activity, qHTS;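 note: the enzyme is Sfp with the accession as filed and its product quenches rhodamine fluorescence; 0% = enzyme reaction without inhibitor and -100% = no enzyme wells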
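After 15 min at room temperature with compound, 15 nM Sfp received 5 uM rhodamine-CoA plus 12.5 uM BHQ-2-ybbR (50 mM Hepes pH 7.6, 10 mM MgCl2). Rate came from the fluorescence difference over 30 min, ex 525/em 598 nm.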
G9a block – qHTS Assay for Inhibitors of Histone Lysine Methyltransferase G9a; 350,000 compounds, 8.8% hits; Potency, µM (doses to about 102 µM), for inactives: top-dose activity, negative = inhibition, hits mostly inhibitors; G9a H3K9 monomethylation, AlphaScreen, 2 h; Histone-lysine N-methyltransferase EHMT2 (Homo sapiens), Q96KQ7; note: % is set by controls: 0 for no effect and ±100 for the full control effect; nearly all actives have a fitted effect of over 75% in size
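Methyltransferase reactions run at room temperature for 2 h (20 nM enzyme, 500 nM biotin-H3K9 peptide, 20 uM SAM) after a 15 min compound preincubation; product detected by AlphaScreen beads and anti-H3K9me1 antibody.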
BAZ2B block – qHTS Assay for Inhibitors of BAZ2B; AlphaScreen BAZ2B-H3K14Ac peptide displacement; Potency, µM (series often up to 114 µM), for the others: top-dose activity change, negative = inhibition, most hits filed as inhibitors; 360,000 compounds, 4.4% hits; AID 504333, 2011; note: % is set by controls: 0 for no effect and ±100 for the full control effect; nearly all actives have a fitted effect of over 60% in size
Target sequence (Q9UIF8 whole entry, looked up): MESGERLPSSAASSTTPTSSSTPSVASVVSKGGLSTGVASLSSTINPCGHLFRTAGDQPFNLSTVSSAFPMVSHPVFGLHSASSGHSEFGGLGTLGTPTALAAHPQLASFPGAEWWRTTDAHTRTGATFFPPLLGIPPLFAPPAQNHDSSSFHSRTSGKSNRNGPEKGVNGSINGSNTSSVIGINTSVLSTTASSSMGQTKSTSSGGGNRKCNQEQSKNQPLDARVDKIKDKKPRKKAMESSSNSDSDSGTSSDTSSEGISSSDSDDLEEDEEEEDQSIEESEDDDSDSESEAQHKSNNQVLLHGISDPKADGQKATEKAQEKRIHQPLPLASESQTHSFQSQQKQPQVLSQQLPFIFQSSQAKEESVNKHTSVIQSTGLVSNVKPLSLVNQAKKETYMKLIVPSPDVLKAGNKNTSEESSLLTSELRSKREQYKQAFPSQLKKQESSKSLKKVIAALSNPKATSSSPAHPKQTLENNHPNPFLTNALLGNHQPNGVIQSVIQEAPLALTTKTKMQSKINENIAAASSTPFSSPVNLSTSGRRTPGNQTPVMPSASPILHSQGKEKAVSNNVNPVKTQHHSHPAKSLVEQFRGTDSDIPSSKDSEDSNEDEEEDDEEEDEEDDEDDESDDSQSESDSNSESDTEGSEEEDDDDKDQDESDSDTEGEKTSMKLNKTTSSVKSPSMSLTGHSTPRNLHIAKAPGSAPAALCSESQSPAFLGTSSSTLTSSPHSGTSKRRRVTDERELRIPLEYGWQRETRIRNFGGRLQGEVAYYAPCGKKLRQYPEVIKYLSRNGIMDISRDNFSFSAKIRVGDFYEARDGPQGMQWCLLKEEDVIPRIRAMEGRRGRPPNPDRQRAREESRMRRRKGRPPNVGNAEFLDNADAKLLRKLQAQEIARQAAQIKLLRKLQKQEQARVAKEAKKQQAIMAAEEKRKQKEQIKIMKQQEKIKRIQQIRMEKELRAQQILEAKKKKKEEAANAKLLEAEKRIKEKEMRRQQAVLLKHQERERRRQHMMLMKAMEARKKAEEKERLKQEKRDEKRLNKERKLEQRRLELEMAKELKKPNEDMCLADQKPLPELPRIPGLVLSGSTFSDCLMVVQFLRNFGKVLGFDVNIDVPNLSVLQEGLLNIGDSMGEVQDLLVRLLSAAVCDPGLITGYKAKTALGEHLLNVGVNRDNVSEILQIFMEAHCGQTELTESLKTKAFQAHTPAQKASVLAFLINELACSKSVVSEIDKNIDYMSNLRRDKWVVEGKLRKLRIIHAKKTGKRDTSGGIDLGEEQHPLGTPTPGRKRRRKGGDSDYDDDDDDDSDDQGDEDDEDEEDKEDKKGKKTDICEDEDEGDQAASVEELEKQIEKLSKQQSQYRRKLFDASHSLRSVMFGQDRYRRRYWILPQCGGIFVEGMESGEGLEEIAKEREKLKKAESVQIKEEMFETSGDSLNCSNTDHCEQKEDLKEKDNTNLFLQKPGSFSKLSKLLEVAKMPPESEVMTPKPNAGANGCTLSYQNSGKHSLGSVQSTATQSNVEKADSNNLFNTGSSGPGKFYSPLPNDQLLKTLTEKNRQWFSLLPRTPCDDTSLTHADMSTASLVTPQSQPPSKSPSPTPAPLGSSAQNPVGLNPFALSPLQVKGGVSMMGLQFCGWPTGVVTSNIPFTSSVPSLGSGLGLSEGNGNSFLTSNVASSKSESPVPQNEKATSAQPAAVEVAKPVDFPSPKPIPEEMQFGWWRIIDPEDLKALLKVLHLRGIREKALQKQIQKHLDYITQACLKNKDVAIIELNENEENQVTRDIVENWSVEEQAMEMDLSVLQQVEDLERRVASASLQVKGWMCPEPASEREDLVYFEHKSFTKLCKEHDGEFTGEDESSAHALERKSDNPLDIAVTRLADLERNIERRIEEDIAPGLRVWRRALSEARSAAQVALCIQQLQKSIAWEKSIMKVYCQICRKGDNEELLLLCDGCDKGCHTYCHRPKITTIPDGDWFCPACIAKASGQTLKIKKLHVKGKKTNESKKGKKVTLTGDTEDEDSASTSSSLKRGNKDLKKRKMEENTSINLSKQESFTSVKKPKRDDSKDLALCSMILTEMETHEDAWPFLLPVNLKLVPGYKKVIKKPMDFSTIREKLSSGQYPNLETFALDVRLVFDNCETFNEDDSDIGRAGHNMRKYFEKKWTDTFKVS
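Compounds, titrated to a top concentration of 110 uM, were incubated 30 min at room temperature with preformed BAZ2B/acetyl-K14 H3 peptide complex (50 nM each). Proximity signal was measured by AlphaScreen after 20 min with beads.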
HP1b chromo inh – HTS for Inhibitors of HP1-beta Chromodomain Interactions with Methylated Histone Tails; Chromobox protein homolog 1 (Homo sapiens), P83916; AlphaScreen HP1-beta / biotin-H3K9me3 peptide binding; Potency, µM (series often up to 114 µM), inactives show at the highest dose activity change, negative = inhibition, actives largely listed as inhibitors; 390,000 compounds, 0.56% hits; AID 540317, 2011; note: nearly all actives have a fitted effect of over 70% in size
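Compound inhibition of the preformed complex between 50 nM HP1-beta and 50 nM biotinylated H3K9me3 peptide was read by AlphaScreen. Buffer was PBS pH 7.4 with 0.01% Tween-20. Incubations ran 30 min at room temperature, with 10 ug/mL donor/acceptor beads.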
JMJD2A Tudor – qHTS Assay for Inhibitors of JMJD2A-Tudor Domain. Lysine-specific demethylase 4A (Homo sapiens), O75164. AlphaScreen JMJD2A-Tudor / H3K4me3 peptide binding. Potency, µM (top dose mostly 114 µM), without a hit: top-dose activity change, negative = inhibition, actives largely listed as inhibitors. 390,000 compounds, 4.4% hits; note: % is set by controls: 0 for no effect and ±100 for the full control effect; nearly all actives have a fitted effect of over 50% in size
Numbers without * were called inactive; ? = inconclusive; nt = no result shown; ! = a repeat was not active; [ ] = another dose, or the depositor's remark. Calls come from the whole dose curve; as a rule, active = well fitted curve in the direction sought with a large enough effect; inconclusive = small, poorly fitted or top-dose-only effect, or another doubt; inactive = no such curve, though single readings can be large; an effect the other way counts as inactive or inconclusive. Potency is the fitted concentration of half-maximal effect.

SMILES	Sfp inh	G9a block	BAZ2B block	HP1b chromo inh	JMJD2A Tudor
CCc1ccc(-n2nc3cc(C)c(N)cc3n2)cc1	56µM*	1.1µM*	32µM*	-2%	89µM*
COc1ccc(OC)c(NC(=O)CCn2cccn2)c1	nt	10%[59 µM]	-16%	31%	-6%
O=C(c1ccccc1)c1nn(-c2cccc(Cl)c2)ccc1=O	4%	-1%	-21%	24%	-4%
O=Cc1ccc2oc3nc4n(c(=O)c3c(=O)c2c1)CCCS4	-8%	?	56µM*	?	?
CC(C)c1nc(NCc2ccccc2)c(C#N)c2c1CCCC2	9%	25%	-3%	16%	6%[11.4 µM]
Cc1ccc(-c2noc(CN(C)C(=O)c3ccc(Br)o3)n2)cc1	nt	50µM*	?	?	-3%
O=C(NCc1ccc(Cl)cc1)c1cc2c(s1)CS(=O)(=O)C2	1%	nt	-7%	67%	-7%
Cc1nn(-c2cccc(Cl)c2)c2c1C(c1cccnc1)C(C#N)=C(N)O2 (stereo not given)	-4%	45µM*	50µM*	-15%	?
Cc1cc(C(=O)NCCCn2ccnc2)sc1-c1ccccc1	-4%	?	50µM*	-4%	?
Cc1ccc(CC2CC(=O)N(c3ccncc3)C2=O)cc1 (stereo not given)	-1%	16%	8%	23%	1%
O=C(/C=C/c1ccco1)Nc1ccc(S(=O)(=O)N2CCOCC2)cc1	-19%	?	-16%	-25%	-17%
CC(C)(C)NC(=O)C(c1ccco1)N(C(=O)c1ccc(CN2CCOCC2)o1)c1ccccc1 (stereo not given)	12%	11µM*	2%	8%	-5%
CCCCNCc1cc(Br)c(OCC(=O)N2CCOCC2)c(OC)c1	11%	34%[0.501 µM]	-8%	17%	-16%
Cc1ccc(NC(=O)[C@H](NC(=O)[C@@H]2Cc3ccccc3CN2)c2ccccc2)cc1	-9%	nt	?	9%	-26%
CC(C)(O)[C@@H]1CCC[N+]2(C)CCCC[C@H]12 (stereo not given in full)	7%	nt	nt	nt	nt
Cc1cc(C)c2nc(NNC(=O)c3ccc(S(=O)(=O)N4CCCC(C)C4)cc3)sc2c1 (stereo not given)	-8%	45µM*	8.9µM*	-22%	?
Cc1ccc(/C=C2\SC(=S)N(C3CCS(=O)(=O)C3)C2=O)o1 (stereo not given)	50µM*	nt	40µM*	-36%	?
CCCC(=O)Nc1cccc(-c2cn3c(C)csc3n2)c1	nt	-5%[59 µM]	-13%	21%[57 µM]	-18%
COC(=O)N[C@@H](CCc1ccccc1)[C@]1(C(C)=O)CCCC1=O	-2%	nt	nt	nt	nt
Cc1ccc(NC(=O)c2cc(-c3cccs3)nc3ccccc23)nc1	-12%	40µM*	-18%	63%	11%
Cc1cc(CSc2ccc(Cl)cc2)ccc1N	nt	nt	nt	-10%	?
CC1CCc2c(sc(NC(=O)Cn3nc(C(F)(F)F)c4c3CCCCC4)c2C#N)C1 (stereo not given)	50µM*	?	23%	-35%	-19%
O=[N+]([O-])c1ccccc1/C=C/C=N/n1c(-c2ccccc2F)n[nH]c1=S	28µM*	1.8µM*	?	?	45µM*
N#CC1=C(N)Oc2cc(O)ccc2C1c1cccnc1 (stereo not given)	15%	10%	-3%	18%	-1%
COc1cc(S(=O)(=O)N2CCOCC2)ccc1NC(=O)COC(=O)c1ccc(Cl)nc1	nt	nt	nt	44%	-5%
SMILES	Sfp inh	G9a block	BAZ2B block	HP1b chromo inh	JMJD2A Tudor
CCN(CC)S(=O)(=O)c1cccc(-c2nnc(SC(C)C(=O)NCCC3=CCCCC3)o2)c1 (stereo not given)	2%	-7%[12.7 µM]	6%	13%	-16%
COc1ccccc1/C=C/C1=NC(=C\C=C/c2ccccc2)/C(=O)O1	0%	?	?	?	56µM*
CCOC(=O)C(=O)N1CCN(c2nc(-c3ccc(Cl)cc3)cs2)CC1	-6%	40µM*	?	?	-22%
c1cncc(-c2nccc(NCc3cccs3)n2)c1	-18%	-11%[0.501 µM]	nt	nt	nt
O=C(NNc1nc2cc3c(cc2s1)OCO3)c1cccc(F)c1	28µM*	8.9µM*	-5%	32%	-15%
Cc1ccc(S(=O)(=O)c2nc(-c3ccccc3Cl)oc2NCCCN2CCOCC2)cc1	-17%	nt	-11%	-32%	?
Cc1ccccc1NC(=O)Cc1nc(COC(=O)C(NC(=O)c2ccccc2C)C(C)C)cs1 (stereo not given)	nt	-10%[2.33 µM]	7%	29%	-17%
CN(CC(=O)Nc1ccc(N2CCOCC2)cc1)C(=O)c1cc(S(=O)(=O)N(C)C)ccc1Cl	11%	?	-19%	4%	-17%
N#CCCN(C(=O)COC(=O)CCc1ccccc1)c1ccccc1	8%	12%	-14%	23%[57 µM]	0%
Cc1ccc(S(=O)(=O)N2CCN(C(=O)c3ccc4ccccc4n3)CC2)c(C)c1	nt	2%[2.33 µM]	50µM*	8%	35µM*
O=[N+]([O-])c1ccc(N2CCN(c3ccccc3F)CC2)c(S(=O)(=O)N2CCOCC2)c1	6%	20µM*	-9%	6%	?
Cc1ccc(C)c(CN2CCCN(CC(=O)Nc3ccc(C)c(C)c3)S2(=O)=O)c1	nt	2%[59 µM]	-16%	34%	1%
Cc1ccc(NS(=O)(=O)c2ccc(Cl)cc2)cc1C	nt	nt	nt	nt	-4%
CCCCCCCCCCCCCC[n+]1ccc(C)cc1	56µM*	?	nt	nt	nt
CC(=O)N[C@@H](Cc1c[nH]c2ccccc12)C(=O)NC1CCCc2ccccc21 (stereo not given in full)	9%	-3%	-4%	-4%	-5%
CCCCNc1c(-c2cccc(-c3cc(C(C)=O)cs3)c2)nc2cc(C)ccn12	nt	5%[2.33 µM]	28µM*	-8%	?
COC(=O)c1sccc1NC(=S)N1CCC(C(N)=O)CC1	79µM*	-49%	nt	34%	-11%
O=C(NCC1CCCO1)c1nc2c(nnn2Cc2ccc(F)cc2)c(=O)[nH]1 (stereo not given)	-15%	50µM*	-17%	27%	?
O=C(O)c1ccc(O)cc1O	nt	2%[0.501 µM]	-6%	51%	-8%
COc1ccc(-n2ncc(C(=O)NCCN3CCOCC3)c2C2CCN(C(=O)OC(C)(C)C)CC2)cc1	nt	-20%[59 µM]	12%[57.1 µM]	20%	-4%
O=C(c1ccc(F)cc1)N1CCN(c2ccc([N+](=O)[O-])c(N3CCCCC3)c2)CC1	1%	28µM*	?	-16%	?
CC(=O)N[C@@H](CSC/C=C(\C)CC/C=C(\C)CCC=C(C)C)C(=O)O	?	-7%[59 µM]	nt	nt	nt
CN1CCN(c2cc(-c3ccccc3C(F)(F)F)ncn2)CC1	-2%	nt	nt	nt	nt
